Experimental data from ChEMBL document CHEMBL1157539, “Thousands of chemical starting points for antimalarial lead identification” (Nature, 2010).

What was measured:
Assay type in all cases: functional
Plasmodium falciparum [1] = test: GSK_TCMDC: Inhibition of Plasmodium falciparum 3D7 in whole red blood cells, using parasite LDH activity as an index of growth. Test compounds present at 2uM
Plasmodium falciparum [2] = test: GSK_TCMDC: Inhibition of Plasmodium falciparum Dd2 in whole red blood cells, using parasite LDH activity as an index of growth. Test compounds present at 2uM
HepG2 = test: GSK_TCMDC: Percent inhibition of human HepG2 cell line. Test compounds present at 10uM.

SMILES | Inhibition (Plasmodium falciparum [1]) [%] | Inhibition (Plasmodium falciparum [2]) [%] | Inhibition (HepG2) [%]
COc1cc(C(=O)NC2CCN(Cc3ccccc3)CC2)ccc1-c1nc2cc(Cl)c(Cl)cc2[nH]1 | 100 | 100 | 14
CN1CCC(Oc2cc(NC(=O)Nc3ccc(-c4ccncc4)c(C(F)(F)F)c3)ccc2Cl)CC1 | 100 | 92 | 30
Oc1ccc2ccccc2c1CNCC1CCCCC1 | 98 | 93 | 0
COc1cc2nc(N3CCC(CNC(=O)/C=C/c4ccccc4F)CC3)nc(N)c2cc1OC.Cl | 100 | 88 | 0
NCCNc1ccc([N+](=O)[O-])cc1C(=O)Nc1cccc(Cl)c1 | 85 | 7 | 23
CCOc1cc(C(=O)NC2CC(C)(C)NC(C)(C)C2)ccc1-c1cc2cc(Cl)c(Cl)cc2[nH]1 | 100 | 46 | 37
Oc1c(Br)cc2oc3c(c2c1CNCc1ccccc1)CCCC3 | 99 | 74 | 0
O=C(CSc1nnc(-c2ccccc2Br)[nH]1)c1c[nH]c2ccccc12 | 100 | 95 | 7
CC(C)CCN(Cc1cncn1Cc1cccc(Cl)c1)C(=O)c1cncc(-c2ccccc2)c1 | 99 | 0 | 9
C=C[C@H]1CN(CCCCCCC)CC[C@H]1C[C@@H](Cc1ccnc2ccc(OC)cc12)OC(=O)[C@](OC)(c1ccccc1)C(F)(F)F | 96 | 96 | 12
COc1ccc(-n2cc(CNCCCn3ccnc3)c(-c3cccc(F)c3)n2)cc1 | 98 | 17 | 21
Cn1cnc2c(SCc3ccc(OCc4ccccc4)cc3)ncnc21 | 95 | 87 | 1
Cc1cc(N2CCCN(CC3CCCCC3)CC2)nc(Nc2ccc(Br)cc2)n1 | 95 | 54 | 24
O=C(O)C(F)(F)F.c1cc(CN2CCCCC2)cc(-c2csc(-c3nc4ccccc4[nH]3)c2)c1 | 90 | 16 | 26
COc1ccc(-c2cc(Nc3nc(-c4cccc(Cl)c4)nc4ccccc34)ccn2)cc1 | 100 | 17 | 3
O=C(Nc1ccc2c(c1)OCO2)c1cc(-c2cccnc2)cnc1NCc1ccc2c(c1)OCO2 | 87 | 1 | 2
CC(C)c1ccc(NC(=O)c2ccc(CN3CCCN(CC4CCCCC4)CC3)cc2)cc1.O=C(O)C(F)(F)F | 90 | 34 | 50
Cc1ccc(NC(=O)NCCCCCN2CCC(c3c[nH]c4ccccc34)CC2)cc1I | 94 | 5 | 96
Cc1c(C)n(C2CCCC2)c2ncnc(OC3CCN(CC(=O)NCC4CC4)CC3)c12 | 89 | 89 | 20
COc1cc(NC(=O)NC(CCN2CCC3(CCc4ccccc43)CC2)c2ccc(Cl)c(Cl)c2)cc(OC)c1OC (configuration not stated) | 90 | 66 | 66
CCCCCCCN1CC[C@@H](CCCc2ccnc3ccc(OCC4CCCNC4)cc23)[C@@H](CC)C1.Cl (some centres not stated) | 98 | 100 | 99
CC1(CCCCN2CCC(Oc3ccc(F)cc3F)CC2)C(=O)Nc2ccccc21.Cl (configuration not stated) | 99 | 6 | 6

SMILES | Inhibition (Plasmodium falciparum [1]) [%] | Inhibition (Plasmodium falciparum [2]) [%] | Inhibition (HepG2) [%]
O=C(O)C(F)(F)F.O=c1ccc2ccc(F)c3c2n1CC3CN1CCC(NCc2cccc(-c3cccs3)c2)CC1 (configuration not stated) | 100 | 75 | 17
Cc1nc(Nc2ccncc2)cc(-c2ccncc2)n1 | 100 | 3 | 6
CC(C)n1c(C2CCN(CC3CCN(C(=O)/C=C/c4ccc(Cl)c(Cl)c4)CC3)CC2)nc2ccccc21 | 94 | 7 | 36
O=C(CC1CCCC1)N(Cc1ccc(-c2ccc(CNC3Cc4ccccc4C3)cc2)cc1)CC1CCCCN1.O=C(O)C(F)(F)F (configuration not stated) | 88 | 86 | 41
CCCCCCN1CCC(NCc2ccc(Cl)cc2)CC1.O=C(O)C(F)(F)F | 98 | 9 | 19
O=[N+]([O-])c1cccc(-c2ccc(C=NNc3cc(N4CCCC4)nc(N4CCCC4)n3)o2)c1 | 100 | 67 | 0
Cc1ccc(Nc2nc(C)cc(Nc3cccc(NS(C)(=O)=O)c3)n2)cc1 | 96 | 8 | 0
O=C(Nc1ccc(F)cc1)c1nc2ccccc2nc1Cl | 80 | 62 | 44
CC(C)(C(=O)Nc1ccc(C2CCC(NCC3CC3)CC2)c(Cl)c1)c1cccc(OC(F)F)c1 (configuration not stated) | 99 | 23 | 34
COc1cc2c(cc1S(=O)(=O)c1ccc(NC(=O)c3cccc(C(F)(F)F)c3)cc1)CCN(C)CC2 | 92 | 25 | 18
COc1ccccc1Oc1c(N(C)S(=O)(=O)c2ccc(C(C)C)cc2)nc(C(F)(F)F)nc1N(C)S(=O)(=O)c1ccc(C(C)C)cc1 | 94 | 98 | 4
COC(=O)CCCCOc1c(OC)cc(Cc2cnc(N)nc2N)cc1OC | 93 | 0 | 0
Cc1c(C)n(C2CCCCC2)c2ncnc(OC3CCN(CC(=O)NC4CC4)CC3)c12 | 94 | 72 | 21
CC(=O)c1ccc2nc[nH]c(=O)c2c1 | 96 | 99 | 79
CNC(=O)/C=C/c1cc(NC(=O)Nc2ccnc3c(Br)cccc23)ccc1OC | 95 | 68 | 12
Cc1cc(NC(=O)c2coc3cc(F)c(N4CC(C)N(C)C(C)C4)cc23)ccc1-n1ccnc1.Cl (configuration not stated) | 96 | 42 | 0
CCOCCCNc1sc(S(=O)(=O)c2ccccc2)nc1S(=O)(=O)c1ccc(C)cc1 | 96 | 87 | 0
Br.CCC1N=C(N)N=C(N)N1OCCCOc1c(Cl)cc(Cl)cc1Cl (configuration not stated) | 95 | 96 | 67
CCc1nc2c(cnn2CC)c(NC2CCOCC2)c1CNC(=O)N1CCOCC1 | 98 | 48 | 0
CCOc1ccc2c(=NN=Cc3cc(OC)c(OC)c(OC)c3)cc(C)[nH]c2c1 | 100 | 99 | 18
COc1ccc(CNCCc2cccs2)cc1-c1ccc(S(=O)(=O)NCCN2CCCC2)s1.O=C(O)C(F)(F)F | 99 | 21 | 41
Cl.Cn1cc(Br)c(-c2cccc(Nc3ccnc4cc(-c5nccs5)ccc34)c2)n1 | 91 | 32 | 37

SMILES | Inhibition (Plasmodium falciparum [1]) [%] | Inhibition (Plasmodium falciparum [2]) [%] | Inhibition (HepG2) [%]
Nc1nc(N)c2c(Cl)c(N3CCOCC3)ccc2n1 | 96 | 3 | 65
COc1cccc(CNC[C@@H](O)[C@H](Cc2ccccc2)NC(=O)c2cc(N3CCCC3=O)c3[nH]cc(C(C)C)c3c2)c1 | 96 | 98 | 5
Cc1cccc(CNc2nc(C)cc(N[C@@H](Cc3ccccc3)C(=O)NCCOc3ccccc3)n2)c1.O=C(O)C(F)(F)F | 93 | 54 | 28
CCOc1cc(C(=O)Nc2ccc(-c3nc4ccccc4[nH]3)cc2)cc(OCC)c1OCC | 100 | 94 | 42
CC(CN(C)C)C(=O)Nc1cccc(-c2ccc(-c3nc4cc(F)ccc4[nH]3)cc2)c1 (configuration not stated) | 100 | 100 | 11
Cc1cccc(NC(=O)N(Cc2cc3cc(C)cc(C)c3[nH]c2=O)C2CC2)c1 | 97 | 94 | 3
Cc1cc(N(C)CCCN(C)C)nc(Nc2ccc(Br)cc2)n1 | 100 | 84 | 4
CC1(C)C2C=C(CN3CCC(NC(=O)Nc4ccc(Cl)c(Cl)c4)CC3)C1CC2 (configuration not stated) | 100 | 33 | 28
O=C1NC(c2ccc(N3CCCCCC3)cc2)Nc2ccccc21 (configuration not stated) | 96 | 96 | 19
Br.Cc1ccc(OCCCON2C(=N)N=C(N)NC2(C)C)cc1C | 96 | 94 | 57
CCCCCCP(=O)(COc1ccc(CCN(CC(O)COc2cccc3[nH]c(C(N)=O)cc23)CC(O)COc2cccc3[nH]c(C(N)=O)cc23)cc1)OCCCC (configuration not stated) | 99 | 97 | 0
Cl.Oc1cccc(-c2nc3cc(C4=NC5CCCCC5N4)ccc3[nH]2)c1 (configuration not stated) | 98 | 97 | 0
O=S(=O)(ON=C1CCc2ccccc21)c1ccc(Cl)cc1 | 100 | 79 | 0
CCN1CCN(C(=O)NC(C(=O)N2CCCC(COc3ccc(Cc4ccccc4)cc3)C2)c2cccs2)C(=O)C1=O (configuration not stated) | 95 | 87 | 12
CCCN(CCC)CCCN(CCCN(CCC)CCC)c1cc(C)nc(Nc2ccc3cc(Br)ccc3c2)n1.Cl | 98 | 99 | 99
CCCCn1c(-c2ccco2)nc2c(c(=O)c3ccccc3n2C)c1=O | 87 | 64 | 11
CC(C)N1CCC(Oc2ccc(CN3CCN(C(c4ccccc4)c4ccc(Cl)cc4)CC3)cc2)CC1.Cl (configuration not stated) | 97 | 46 | 44
Cl.Clc1ccc(CCNCCCCCCNCCc2ccc3c(c2)OCO3)cc1 | 91 | 11 | 23
CS(=O)(=O)c1cc2c(Nc3ccc(N4CCOCC4)cc3)c(C(N)=O)cnc2cc1Br.Cl | 100 | 89 | 0
CC[C@H](C)CNC(=O)c1ccc(-c2cccc(CN3CCC(N4CCCC4)CC3)c2)nc1.O=C(O)C(F)(F)F | 91 | 7 | 0
